In PubChem BioAssay AID1159580 (chemical genetic matrix, 2015):
About 2,000 (36%) of roughly 5,500 compounds were called active. Not shown: some 18% with an inconclusive outcome. No stated cut-off is given here; in the data, active means normalized growth mostly below about 0.91 (no sharp cut-off); inconclusive means no clear call, values can overlap the other calls; inactive means mostly above about 0.92. This is one part of the list.

Test: chemical genetic growth profiling, strain panel (AID 1159580);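 further: tested at 20 µM; growth read once vehicle control cultures reached saturation at 30 °C; 1 = growth at the plate median or of vehicle wells; lower values mean less growth of the strain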
Conditions: growth OD
[1] = S. cerevisiae deletion strains, locus YHR030C, strain SLT2, hits give low values
[2] = S. cerevisiae deletion strains, locus YHR079C, strain IRE1, hits give low values
[3] = S. cerevisiae deletion strains, locus YJL095W, strain BCK1, hits give low values
[4] = S. cerevisiae deletion strains, locus YJR066W, strain TOR1, hits give low values
[5] = S. cerevisiae deletion strains, locus YLR113W, strain HOG1, hits give low values
[6] = S. cerevisiae deletion strains, locus YNL183C, strain NPR1, hits give low values
[7] = S. cerevisiae deletion strains, locus YOR231W, strain MKK1, hits give low values
[8] = S. cerevisiae deletion strains, locus YPL256C, strain CLN2, hits give low values
[9] = S. cerevisiae deletion strains, locus YAL013W, strain DEP1, hits give low values
[10] = S. cerevisiae deletion strains, locus YBR229C, strain ROT2, hits give low values
[11] = S. cerevisiae deletion strains, locus YCL061C, strain MRC1, hits give low values
[12] = S. cerevisiae deletion strains, locus YDL101C, strain DUN1, hits give low values
[13] = S. cerevisiae deletion strains, locus YDL134C, strain PPH21, hits give low values
[14] = S. cerevisiae deletion strains, locus YDR150W, strain NUM1, hits give low values
[15] = S. cerevisiae deletion strains, locus YEL061C, strain CIN8, hits give low values
[16] = S. cerevisiae deletion strains, locus YGR078C, strain PAC10, hits give low values
[17] = S. cerevisiae deletion strains, locus YHR087W, strain rtc3, hits give low values
[18] = S. cerevisiae deletion strains, locus YJR043C, strain POL32, hits give low values
[19] = S. cerevisiae deletion strains, locus YJR075W, strain HOC1, hits give low values
[20] = S. cerevisiae deletion strains, locus YLR039C, strain RIC1, hits give low values
[21] = S. cerevisiae deletion strains, locus YLR058C, strain SHM2 (second series), hits give low values
[22] = S. cerevisiae deletion strains, locus YLR085C, strain ARP6, hits give low values
[23] = S. cerevisiae deletion strains, locus YLR262C, strain YPT6, hits give low values
[24] = S. cerevisiae deletion strains, locus YML094W, strain GIM5, hits give low values
[25] = S. cerevisiae deletion strains, locus YMR219W, strain ESC1, hits give low values
[26] = S. cerevisiae deletion strains, locus YMR263W, strain SAP30, hits give low values
[27] = S. cerevisiae deletion strains, locus YNL153C, strain GIM3, hits give low values
[28] = S. cerevisiae deletion strains, locus YNL298W, strain CLA4 (second series), hits give low values
[29] = S. cerevisiae deletion strains, locus YNL322C, strain KRE1, hits give low values
[30] = S. cerevisiae deletion strains, locus YNR030W, strain Alg12, hits give low values
[31] = S. cerevisiae deletion strains, locus YOL006C, strain TOP1, hits give low values
[32] = S. cerevisiae deletion strains, locus YPL055C, strain LGE1, hits give low values
[33] = S. cerevisiae deletion strains, locus YPL241C, strain CIN2, hits give low values
[34] = S. cerevisiae deletion strains, locus YPR135W, strain CTF4, hits give low values
[35] = S. cerevisiae strains, strain wild type, hits give low values

Measured: normalized growth

CC(N)C12CC3CC(CC(C3)C1)C2 (centres undefined)
inactive: [1] 0.992 | [2] 0.977 | [3] 0.989 | [4] 0.935 | [5] 1.02 | [6] 0.944 | [7] 1.01 | [8] 0.979

COCCCNC(=S)N/N=C\c1cccc(OC)c1O
inactive: [9] 0.984 | [10] 1.02 | [11] 0.979 | [12] 0.998 | [13] 1.01 | [14] 0.928 | [15] 0.999 | [16] 0.991 | [1] 1.01 | [17] 1.01 | [18] 1.01 | [19] 0.979 | [20] 1.11 | [21] 0.997 | [22] 0.978 | [23] 1.08 | [24] 0.994 | [25] 0.991 | [26] 0.991 | S. cerevisiae deletion strains, locus YMR307W, strain GAS1, hits give low values 0.951 | [27] 0.987 | [28] 1.04 | [29] 0.989 | [30] 0.982 | [31] 0.988 | [32] 0.856 | [33] 0.964 | [34] 0.94 | [35] 1.02

CCOC(=O)N/N=C\c1ccccc1OCC
inactive: [9] 1.02 | [10] 0.998 | [11] 1.02 | [12] 1.01 | [13] 1.02 | [14] 0.923 | [15] 1.02 | [16] 1 | S. cerevisiae deletion strains, locus YGR229C, strain SMI1, hits give low values 1.01 | [1] 1.02 | [17] 0.992 | [18] 1.02 | [19] 0.985 | S. cerevisiae deletion strains, locus YKL190W, strain CNB1, hits give low values 1 | [20] 0.931 | [21] 0.995 | [22] 1.04 | [23] 0.917 | [24] 1.02 | [25] 0.997 | [26] 1.03 | S. cerevisiae deletion strains, locus YNL128W, strain TEP1, hits give low values 1.01 | [27] 1.02 | [28] 1.03 | [29] 1 | [30] 1.02 | [31] 1.06 | [32] 0.98 | [33] 1.02 | [34] 1.03 | [35] 1.01

COCCCNC(=S)N/N=C\c1cc(Br)ccc1O
inactive: S. cerevisiae deletion strains, locus YAR019C, strain CDC15, hits give low values 0.967 | S. cerevisiae deletion strains, locus YBL105C, strain PKC1, hits give low values 0.971 | S. cerevisiae deletion strains, locus YBR135W, strain CKS1, hits give low values 0.962 | S. cerevisiae deletion strains, locus YBR136W, strain MEC1, hits give low values 0.967 | S. cerevisiae deletion strains, locus YBR160W, strain CDC28, hits give low values 0.961 | S. cerevisiae deletion strains, locus YDL017W, strain CDC7, hits give low values 0.966 | S. cerevisiae deletion strains, locus YDL028C, strain MPS1, hits give low values 0.963 | [12] 0.975 | S. cerevisiae deletion strains, locus YDL108W, strain KIN28, hits give low values 0.97 | S. cerevisiae deletion strains, locus YDL132W, strain cdc53, hits give low values 0.963 | S. cerevisiae deletion strains, locus YDL214C, strain PRR2, hits give low values 0.977 | S. cerevisiae deletion strains, locus YDR052C, strain DBF4, hits give low values 0.973 | S. cerevisiae deletion strains, locus YDR054C, strain cdc34, hits give low values 0.956 | S. cerevisiae deletion strains, locus YDR226W, strain ADK1, hits give low values 0.96 | S. cerevisiae deletion strains, locus YDR477W, strain SNF1, hits give low values 0.954 | S. cerevisiae deletion strains, locus YER123W, strain YCK3, hits give low values 0.989 | S. cerevisiae deletion strains, locus YER133W, strain GLC7, hits give low values 0.95 | S. cerevisiae deletion strains, locus YFL009W, strain cdc4, hits give low values 0.96 | S. cerevisiae deletion strains, locus YFL029C, strain CAK1, hits give low values 0.963 | S. cerevisiae deletion strains, locus YFR003C, strain YPI1, hits give low values 0.966 | S. cerevisiae deletion strains, locus YFR019W, strain FAB1, hits give low values 0.983 | S. cerevisiae deletion strains, locus YFR028C, strain CDC14, hits give low values 0.972 | S. cerevisiae deletion strains, locus YGR040W, strain KSS1, hits give low values 0.957 | S. cerevisiae deletion strains, locus YGR052W, strain FMP48, hits give low values 1 | S. cerevisiae deletion strains, locus YGR092W, strain DBF2, hits give low values 0.915 | [1] 0.898 | [2] 0.967 | S. cerevisiae deletion strains, locus YHR082C, strain KSP1, hits give low values 1.03 | S. cerevisiae deletion strains, locus YHR205W, strain SCH9, hits give low values 0.943 | S. cerevisiae deletion strains, locus YIL147C, strain SLN1, hits give low values 0.957 | [3] 0.992 | S. cerevisiae deletion strains, locus YJL128C, strain PBS2, hits give low values 0.936 | S. cerevisiae deletion strains, locus YJL157C, strain FAR1, hits give low values 0.965 | S. cerevisiae deletion strains, locus YJR016C, strain ILV3, hits give low values 0.966 | S. cerevisiae deletion strains, locus YJR066W, strain TOR1 (second series), hits give low values 0.983 | [4] 1.02 | S. cerevisiae deletion strains, locus YKL048C, strain ELM1, hits give low values 0.98 | S. cerevisiae deletion strains, locus YKL067W, strain YNK1, hits give low values 0.984 | S. cerevisiae deletion strains, locus YKL101W, strain HSL1, hits give low values 0.975 | S. cerevisiae deletion strains, locus YKL193C, strain SDS22, hits give low values 0.954 | S. cerevisiae deletion strains, locus YKL203C, strain TOR2, hits give low values 1.02 | [5] 0.985 | S. cerevisiae deletion strains, locus YLR133W, strain CKI1, hits give low values 0.967 | S. cerevisiae deletion strains, locus YLR403W, strain SFP1, hits give low values 0.91 | S. cerevisiae deletion strains, locus YML070W, strain DAK1, hits give low values 0.982 | S. cerevisiae deletion strains, locus YMR001C, strain CDC5, hits give low values 0.965 | S. cerevisiae deletion strains, locus YMR205C, strain PFK2 (second series), hits give low values 0.973 | S. cerevisiae deletion strains, locus YMR277W, strain FCP1, hits give low values 0.961 | S. cerevisiae deletion strains, locus YNL006W, strain LST8, hits give low values 0.965 | S. cerevisiae deletion strains, locus YNL020C, strain ARK1, hits give low values 0.975 | S. cerevisiae deletion strains, locus YNL161W, strain CBK1, hits give low values 0.962 | [6] 1.09 | S. cerevisiae deletion strains, locus YNL207W, strain RIO2, hits give low values 0.967 | S. cerevisiae deletion strains, locus YNL222W, strain SSU72, hits give low values 0.966 | S. cerevisiae deletion strains, locus YNL307C, strain MCK1 (second series), hits give low values 0.97 | S. cerevisiae deletion strains, locus YOL078W, strain AVO1, hits give low values 0.964 | S. cerevisiae deletion strains, locus YOL136C, strain PFK27, hits give low values 0.982 | S. cerevisiae deletion strains, locus YOR061W, strain CKA2, hits give low values 0.974 | S. cerevisiae deletion strains, locus YOR119C, strain RIO1, hits give low values 1.03 | [7] 0.997 | S. cerevisiae deletion strains, locus YOR329C, strain SCD5, hits give low values 0.966 | S. cerevisiae deletion strains, locus YPL031C, strain PHO85, hits give low values 0.938 | S. cerevisiae deletion strains, locus YPL153C, strain RAD53, hits give low values 0.951 | S. cerevisiae deletion strains, locus YPL204W, strain HRR25, hits give low values 0.937 | S. cerevisiae deletion strains, locus YPL209C, strain IPL1, hits give low values 0.965 | [8] 0.903 | S. cerevisiae deletion strains, locus YPR025C, strain CCL1, hits give low values 0.962 | S. cerevisiae deletion strains, locus YPR106W, strain ISR1, hits give low values 0.971 | S. cerevisiae deletion strains, locus YPR111W, strain DBF20, hits give low values 0.967 | S. cerevisiae deletion strains, strain NNK1, hits give low values 0.982 | S. cerevisiae deletion strains, strain TSCII, hits give low values 0.964
